# Measurements: PubChem BioAssay AID2314 (National Center for Advancing Translational Sciences (NCATS), 2010)
# Several values for one entry are separate records, joined by “and”; a condition that tells them apart may be missing. Equal values may be shown once. In all, about 300,000 compounds went through this assay and about 37,000 (12%) were called active. Rule as the data show it: active = max response mostly above about 13% (no sharp cut-off); inactive = mostly below about 14%. Many of the other results were omitted from the sample, so actives are more common in it than they were. The source holds several records for some structures; these can differ, active in one and inactive in another.
# Experiment: Cycloheximide Counterscreen for Small Molecule Inhibitors of Shiga Toxin; also: read at 38.3 µM for the half of the compounds with a filed dose; 0% is about no effect
# Details: cell reporter, cycloheximide protein synthesis inhibition counterscreen; stronger effect = higher value
row,SMILES,max response
1,Cc1nnc(CN(C)Cc2cn[nH]c2-c2ccc(-c3ccccc3)cc2)o1,14.6% (active)
2,COc1ccc(CCNC(=O)C2CCCN2C(=O)Nc2ccccc2)cc1OC (centres undefined),-1.21% (inactive)
3,O=C(Cn1nc(CNc2ccc(Cl)cc2)[n+]2c1CCCCC2)c1ccc(Cl)cc1,11% (inactive)
4,Nc1cccc(CCc2nc3ccccc3[nH]2)c1,24% (active)
5,Cc1ccc(-c2noc(CSc3nnc(-c4cccs4)n3C)n2)cc1,5.33% (inactive)
6,COc1ccc2c(CC(=O)N3CCc4cc(OC)c(OC)cc4C3)coc2c1,-5.51% (inactive)
7,Cc1nc(C(=O)N2CCCC(C(=O)c3ccc(Cl)cc3)C2)cs1 (centres undefined),0.775% (inactive)
8,O=C(CCCc1ccccc1)NCc1ccccc1,28.4% (active)
9,CCN(CC)S(=O)(=O)c1ccc(N2CCCC2)c(NS(=O)(=O)c2cccs2)c1,-6.15% (inactive)
10,COc1ccc(N2CCN(C3CCCCC3NS(=O)(=O)c3ccccc3)CC2)cc1 (centres undefined),-5.98% (inactive)
11,COc1ccc(NC(=O)c2ccccc2[N+](=O)[O-])cc1OC,3.51% (inactive)
12,O=C(Cc1ccc(S(=O)(=O)N2CCOCC2)s1)NCCC(c1ccccc1)c1ccccc1,-2.5% (inactive)
13,Cc1cc(NC(=O)CCN2CCN(Cc3ccccc3)CC2)ccc1Br,-0.903% (inactive)
14,CC(C)(C)c1cc(P(=O)(c2ccccc2)c2ccccc2)ccc1O,0.647% (inactive)
15,C=CCNC(=S)NNc1ncnc2sc3c(c12)CC(C)(C)OC3,-1.51% (inactive)
16,COC(=O)c1ccccc1NC(=O)CSc1nnnn1C,3.16% (inactive)
17,COC(=O)c1cc2c(ccn2C)n1C,-8.1% (inactive)
18,COc1ccc(C2C(C(=O)N3CCN(c4ccc(OC)cc4)CC3)c3ccccc3C(=O)N2C)cc1 (centres undefined),-3.17% (inactive)
19,Cc1ccc(O)c(NC(=S)NC(=O)COc2ccc(Br)cc2)c1,-1.57% (inactive)
20,CC(NC(=O)c1cc2cc(Cl)ccc2oc1=N)c1ccccc1 (centres undefined),-1.94% (inactive)
21,CSC(=S)N/N=C/c1c[nH]c2ccccc12,19.8% (active)
22,Cn1cnc([N+](=O)[O-])c1Sc1ccccc1,-3.34% (inactive)
23,COc1ccccc1CNS(=O)(=O)c1ccc2c(c1)NC(=O)CS2,30.5% (inactive)
24,COc1cccc(NC(=O)c2cc(S(=O)(=O)N3CCc4ccccc43)cn2C)c1,-2.59% (inactive)

row,SMILES,max response
1,COc1ccc(NC(=O)CSc2nc(C)cs2)cc1,27.7% (active)
2,O=C(OCc1nc2ccccc2[nH]1)C1CCCCC1,16.3% (active)
3,Cc1ccc(N(C(=O)Cc2cccs2)C(C(=O)NCC2CCCO2)c2ccncc2)cc1 (centres undefined),30.3% (active)
4,CCOC(=O)CSC1=N/C(=C/c2ccc(-n3cncn3)cc2)C(=O)N1C(C)=O,-4.18% (inactive)
5,Cc1cnc(C(=O)Oc2cccc(Cl)c2Cl)cn1,-2.93% (inactive)
6,Clc1ccc2nc(CSc3ccccc3)cn2c1,26.2% (active)
7,O=C(Oc1cccc(NC2=NS(=O)(=O)c3ccccc32)c1)c1ccncc1,-1.79% (inactive)
8,COc1ccc(Br)cc1CN(C)CC(=O)Nc1cc([N+](=O)[O-])ccc1OC,-1.88% (inactive)
9,Cc1cc(C)nc(N2CCN(c3ncnc4c3oc3ccccc34)CC2)n1,10.4% (inactive)
10,COc1ccc(S(=O)(=O)N2CCC(C(=O)N3CCCC3)CC2)cc1C,-13.9% (inactive)
11,COc1ccc(OC)c(C(O)c2nc3ccccc3n2C)c1 (centres undefined),-2.03% (inactive)
12,Cc1cccc(NC(=O)NC2(C)CCS(=O)(=O)C2)c1 (centres undefined),1.38% (inactive)
13,COc1ccc(CCNC(=O)c2nnc(CS(=O)(=O)c3ccccc3)o2)cc1OC,-0.612% (inactive)
14,Cc1ccc(S(=O)(=O)c2ccc(Oc3ccccc3)cc2)cc1,-0.97% (inactive)
15,O=C(NNc1c2ccccc2nc2ccccc12)c1cc2ccccc2cc1O,-1.17% (inactive)
16,Cc1ccc2c(c1)N(CC(=O)N1CCOCC1)C(=O)CO2,-3.08% (inactive)
17,COc1ccccc1C(=O)Nc1cccc(C(=O)N2CCOCC2)c1,-2.39% (inactive)
18,CCCc1c(C(=O)O)cnn1-c1ccc(Cl)cc1,-0.801% (inactive)
19,CC(NS(=O)(=O)c1ccc(Br)cc1)C(=O)NCC1CCCO1 (centres undefined),-1.6% (inactive)
20,CN1C=CC=C/C1=C1\SC(=S)N(Cc2ccccc2)C1=O,3.74% (inactive)
21,COC(=O)c1c(NC(=O)CCCC(=O)O)sc2c1CCCCC2,1.25% (inactive)
22,CC(C)c1nc(-c2ccccn2)no1,22.8% (active)
23,COc1cc(CC(=O)NCc2cccs2)cc(OC)c1OC,0.388% (inactive)
24,CN1CCN(c2ccc(NC(=O)c3ccc4c(c3)OCCO4)cc2Cl)CC1,39.3% (active)

row,SMILES,max response
1,N#Cc1c(NC(=O)c2ccc(N3CCOCC3)c([N+](=O)[O-])c2)sc2c1CCCC2,1.18% (inactive)
2,Cc1cc(Cl)c(S(=O)(=O)N(C)C)cc1OCC(N)=O,4.25% (inactive)
3,CCc1nnc(NC(=O)CSc2nnnn2-c2cccc(C(C)=O)c2)s1,-0.713% (inactive)
4,CCOC(=O)C1CCCN(C(=O)c2cncc(Br)c2)C1 (centres undefined),-3.79% (inactive)
5,Cc1ccccc1-n1cc(CNC(=O)CC2C(=O)NCCN2C/C=C/c2ccccc2)cn1 (centres undefined),0.457% (inactive)
6,Cc1nn(C(C)(C)C)c(OC(=O)CC(C)C)c1S(=O)(=O)c1ccccc1,9.13% (inactive)
7,Clc1cccc(-c2nc3nc4ccccc4nc3n2Cc2ccco2)c1,31.5% (active)
8,CCc1ccc(NC(=O)N[C@H](C(=O)O)C(C)CC)cc1 (some centres undefined),9.38% (inactive)
9,NC(=O)c1c(NC(=O)CSc2nnc(-c3ccco3)n2N)sc2c1CCCC2,5.01% (inactive)
10,COC(=O)c1ccc(Oc2nc(Nc3ccc(F)cc3)nc(N3CCCC3)n2)cc1,0.283% (inactive)
11,O=C(Nc1ccc(Cl)cn1)c1ccc2c(c1)OCCO2,37.5% (active)
12,Cc1nnc2n1N=C(c1ccc3c(c1)NC(=O)CO3)CS2,-0.735% (inactive)
13,Cn1c(CCCOc2ccc(Cl)cc2Cl)n[nH]c1=S,16.1% (active)
14,COc1cccc(CNC(=O)c2n[nH]c3ccccc23)c1,27.4% (inactive)
15,O=C(NCCSCc1ccccc1)c1ccc(Cl)c(S(=O)(=O)N2CCOCC2)c1,-2.82% (inactive)
16,CC1(C)O[C@@H]2C[C@@H]3[C@H]4C[C@@H](F)C5=CC(=O)C=C[C@]5(C)[C@@]4(F)[C@@H](O)C[C@]3(C)[C@]2(C(=O)CO)O1,7.66% (inactive)
17,O=C(Cn1c[n+](CC(=O)c2ccc([N+](=O)[O-])cc2)cn1)c1ccc([N+](=O)[O-])cc1,1.46% (inactive) and 22.2% (active)
18,O=c1cc(C(F)(F)F)[nH]c(=O)n1C1CCCCC1,6.49% (inactive)
19,O=C(CNC(=O)c1ccccc1)NCC(=O)OCc1ccc(Cl)cc1,-2.96% (inactive)
20,O=C(Nc1cccc2cccnc12)c1cccc(N2C(=O)CCC2=O)c1,-3.63% (inactive)
21,Oc1ccc(-c2onc3ccc(Cl)cc23)cc1,15.4% (inactive)
22,Cc1ccc(NC(=O)CC(=O)Nc2ccc(C)cc2)cc1,-2.02% (inactive)
23,Cc1cc(C)cc(Oc2nc3c(C)cccn3c(=O)c2/C=C(\C#N)C(=O)NC2CCS(=O)(=O)C2)c1 (centres undefined),-2.61% (inactive)
24,Cc1ccc(C)c(NC(=O)c2cc(-c3cc(C)cc(C)c3O)n[nH]2)c1,5.99% (inactive)

row,SMILES,max response
1,O=S(=O)(NCCc1csc(-c2ccccc2)n1)c1cccnc1,19.7% (active)
2,Cc1cc(-c2ccc(C)c(S(=O)(=O)NC(C)Cc3ccco3)c2)on1 (centres undefined),17.2% (inactive)
3,O=C(Cc1ccc(Cl)cc1)NC(=S)Nc1ccccc1O,0.61% (inactive)
4,O=C(Nc1ccncc1)c1ccc(Cl)c([N+](=O)[O-])c1,-2.17% (inactive)
5,Cc1nc(-c2ccc(NC(=O)c3cccs3)cc2)cs1,23.7% (active)
6,O=C1CSC2=NCN(c3ccccc3)CN12,1.46% (inactive)
7,O=C(C1CCCO1)N1CCN(C(=S)NC2CC2)CC1 (centres undefined),-1.72% (inactive)
8,Oc1ccc2nc(Cc3ccccc3)[nH]c2c1,20.5% (active)
9,COc1ccc(C(=O)C[n+]2ccc(N)c(C)c2C)cc1,-5.16% (inactive)
10,COc1cccc(CNc2ncc(-c3ccccc3)n2C)c1,23.9% (active)
11,O=C(Nc1ccc(Cl)cc1)Nc1ccc(C(=O)N2CCOCC2)cc1,15.1% (inactive)
12,COC(=O)c1cc2occc2n1Cc1nc(-c2ccccc2C)oc1C,-1.91% (inactive)
13,CCN(/N=C/c1ccc(N(C)C)cc1)c1nc2ccccc2[nH]1,5.84% (inactive)
14,COc1ccc(N2CCN(CCNC(=O)Nc3cc(Cl)ccc3Cl)CC2)cc1,-4.73% (inactive)
15,CCOC(=O)C1(Cc2cccc(OC)c2)CCN(Cc2csc(C(C)=O)c2)CC1,-2.31% (inactive)
16,Cc1sc(NC(=S)NC(=O)c2cccs2)nc1-c1ccc(CC(C)C)cc1,9.37% (inactive)
17,C=CCN(CC=C)C(=O)COC(=O)c1n[nH]c2ccccc12,-0.5% (inactive)
18,COc1ccc(N2CCN(C(=O)c3cn(C)c4ccc(S(=O)(=O)N5CCOCC5)cc4c3=O)CC2)cc1,0.725% (inactive)
19,Cc1cccc(NC(=O)c2nnn(-c3cccc(C(F)(F)F)c3)c2N)c1,19.9% (inactive)
20,COc1cc(NC(=O)C2CCN(c3cnccn3)CC2)cc(OC)c1,-1.38% (inactive)
21,CCOc1ccc(C(C)=O)cc1CSc1nnc(-c2ccncc2)n1CCOC,-6.17% (inactive)
22,Cc1nc2nc[nH]n2c(=O)c1C/C=C/c1ccccc1,10.1% (inactive)
